# Data as given in PubChem BioAssay (Tox21).
# Unmarked numbers belong to inactive results. Results filed as inconclusive are left out. A call without a number means that no potency is given here. The source made the active and inactive calls. Unless noted, calls come from the whole dose curve; as a rule, active = well fitted curve in the direction sought with a large enough effect in the repeat runs; inconclusive = weak or mixed curves; inactive = no such curve, though single readings can be large; an effect the other way counts as inactive or inconclusive.
# Legend:
# [1] = qHTS assay for small molecule agonists of the p53 signaling pathway (AID 651631; calls by dose curve; note: nearly all actives have a fitted effect of over 15% in size)
# Outline: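 HCT-116 cells carrying a stable p53 response element–beta-lactamase reporter were plated, rested 5 h at 37 °C, then exposed to compound in DMSO for 16 h at 37 °C; reporter activity was read as FRET substrate fluorescence after 2 h at room temperature.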
# [2] = qHTS assay for small molecules that induce genotoxicity in human embryonic kidney cells expressing luciferase-tagged ATAD5 (AID 651632); note: nearly all actives have a fitted effect of over 15% in size
# Outline: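 Cells were seeded at 2,000 per well, dosed with compound, and incubated 16 hr at 37C in 5% CO2. Luciferase activity was then quantified after a 30 min room-temperature incubation with Amplite.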
# [3] = qHTS assay for small molecule agonists of the p53 signaling pathway - cell viability (AID 651633; calls by dose curve; note: series mostly up to about 83 µM; nearly all actives have a fitted effect of over 30% in size)
# Outline: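 p53RE-bla cells were treated with compound for 16 hours at 37 C. Cytotoxicity was then measured as CellTiter-Glo luminescence after 30 min at room temperature.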
# [4] = qHTS assay for small molecules that induce genotoxicity in human embryonic kidney cells expressing luciferase-tagged ATAD5 - cell viability (AID 651634; calls by dose curve; note: nearly all actives have a fitted effect of over 25% in size)
# Outline: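 Cells (HEK293T, luciferase-tagged ATAD5) are seeded at 2,000 per well, dosed with compound or DMSO vehicle, and incubated 15.5 hr at 37C and 5% CO2. CellTiter-Fluor is added for 30 min before fluorescence is measured.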
# [5] = qHTS assay for small molecule disruptors of the mitochondrial membrane potential - cell viability (AID 720634; calls by dose curve;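 note: human HepG2 liver cancer cells; series mostly up to about 83 µM; nearly all actives have a fitted effect of over 20% in size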)
# Outline: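 Cytotoxicity was measured by ATP quantitation in HepG2 wells that had first been treated with compound for 1 hr and stained with m-MPI dye; CellTiter-Glo incubation was 30 min at room temperature.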
# [6] = qHTS assay for small molecule disruptors of the mitochondrial membrane potential (AID 720635); note: potency is the fitted concentration of half-maximal effect
# Outline: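 HepG2 cells exposed to compound 1 hr at 37C, then Mito-MPS dye 30 min. Ratio read of aggregate (540/590 nm) versus monomer (490/535 nm) fluorescence.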
# [7] = qHTS assay to test for compound auto fluorescence at 590 nm (red) in HepG2 cells (AID 720674)
# Outline: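 Fluorescence at 590 nm emission following 540 nm excitation was recorded from HepG2 wells one hour after compound transfer, with DMSO-only wells as vehicle and Rose Bengal sodium equivalency as the scale.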
# [8] = qHTS assay to test for compound auto fluorescence at 535 nm (green) in HepG2 cells (AID 720675)
# [9] = qHTS assay to test for compound auto fluorescence at 460 nm (blue) in HEK293 cells (AID 720678)
# Outline: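 Measured: blue fluorescence (Ex 405/Em 460 nm) of compound-treated HEK293 cells, incubated overnight at 37C with 5% CO2 and scaled to triamterene equivalents.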
# [10] = qHTS assay to test for compound auto fluorescence at 590 nm (red) in HEK293 cells (AID 720679)
# Outline: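 Using HEK293 cells at 2,000 per well, the screen added 23 nL of each compound after cell attachment and incubated overnight (37C, 5% CO2). The plate reader then captured red-label fluorescence, Ex/Em 540/590nm.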
# [11] = qHTS assay to test for compound auto fluorescence at 535 nm (green) in HEK293 cells (AID 720680)
# [12] = qHTS assay to test for compound auto fluorescence at 460 nm (blue) in HEK293 cell free culture (AID 720681)
# Outline: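 Compounds were added to cell-free DMEM with 10% FBS and fluorescence read directly. The blue channel used 405 nm excitation and 460 nm emission, with triamterene as the reference fluorophore.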
# [13] = qHTS assay to test for compound auto fluorescence at 535 nm (green) in HEK293 cell free culture (AID 720682)
# Outline: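 Read-out: 485/535 nm fluorescence intensity, calibrated against fluorescein. Medium only (DMEM + 10% FBS, no cells); test compound or DMSO vehicle added by pintool before plate reading.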
# [14] = qHTS assay to test for compound auto fluorescence at 590 nm (red) in HEK293 cell free culture (AID 720683)
# Outline: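 Cell-free wells of DMEM with 10% FBS received compound, and intrinsic fluorescence was read at excitation/emission 540/590 nm. Values expressed as equivalence to Rose Bengal sodium.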
# [15] = qHTS assay to test for compound auto fluorescence at 590 nm (red) in HepG2 cell free culture (AID 720684)
# Outline: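 Auto fluorescence equivalency versus Rose Bengal sodium, red channel Ex/Em 540/590 nm; compounds in cell-free MEM/10% FBS; DMSO vehicle control.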
# [16] = qHTS assay to test for compound auto fluorescence at 460 nm (blue) in HepG2 cell free culture (AID 720685)
# Outline: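 Cell-free plates of MEM plus 10% FBS received 23 nL compound or DMSO vehicle; blue-channel (405/460 nm) intensity scored against triamterene as reference fluorophore.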
# [17] = qHTS assay to test for compound auto fluorescence at 535 nm (green) in HepG2 cell free culture (AID 720686)
# [18] = qHTS assay to test for compound auto fluorescence at 460 nm (blue) in HepG2 cells (AID 720687)
# Outline: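 HepG2 cells in MEM with 10% FBS, attached overnight at 37 C, were exposed to compound or DMSO for 1 hr at 37 C, 5% CO2. Blue fluorescence was read at 405/460 nm, with triamterene as reference fluorophore.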
# [19] = molecular target: Glucocorticoid receptor (Homo sapiens) (UniProt P04150); experiment: qHTS assay to identify small molecule agonists of the glucocorticoid receptor (GR) signaling pathway (AID 720691; active = well fitted activation curve with a large enough effect in the signal ratio in the repeat runs, not every such curve was filed as active; the % refers to the signal ratio)
# Outline: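 Steps: seed GR-bla HeLa cells, incubate 4 h at 37 C/5% CO2; pin-transfer DMSO-dissolved compounds; incubate 18 h at 37 C; add LiveBLAzer B/G FRET substrate; after 2 h at room temperature, measure fluorescence.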
# [20] = molecular target: Glucocorticoid receptor (Homo sapiens) (UniProt P04150); experiment: qHTS assay to identify small molecule antagonists of the glucocorticoid receptor (GR) signaling pathway (AID 720692; active = well fitted inhibition curve with a large enough effect in the signal ratio in the repeat runs, not every such curve was filed as active; the % refers to the signal ratio)
# Outline: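 Antagonism was scored as loss of dexamethasone-driven (5 nM final) reporter signal in HeLa cells bearing a glucocorticoid response element–beta-lactamase construct, after 18 h compound exposure at 37 C and 2 h FRET substrate loading.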
# Sequence of Glucocorticoid receptor (Homo sapiens) (P04150 whole entry, looked up): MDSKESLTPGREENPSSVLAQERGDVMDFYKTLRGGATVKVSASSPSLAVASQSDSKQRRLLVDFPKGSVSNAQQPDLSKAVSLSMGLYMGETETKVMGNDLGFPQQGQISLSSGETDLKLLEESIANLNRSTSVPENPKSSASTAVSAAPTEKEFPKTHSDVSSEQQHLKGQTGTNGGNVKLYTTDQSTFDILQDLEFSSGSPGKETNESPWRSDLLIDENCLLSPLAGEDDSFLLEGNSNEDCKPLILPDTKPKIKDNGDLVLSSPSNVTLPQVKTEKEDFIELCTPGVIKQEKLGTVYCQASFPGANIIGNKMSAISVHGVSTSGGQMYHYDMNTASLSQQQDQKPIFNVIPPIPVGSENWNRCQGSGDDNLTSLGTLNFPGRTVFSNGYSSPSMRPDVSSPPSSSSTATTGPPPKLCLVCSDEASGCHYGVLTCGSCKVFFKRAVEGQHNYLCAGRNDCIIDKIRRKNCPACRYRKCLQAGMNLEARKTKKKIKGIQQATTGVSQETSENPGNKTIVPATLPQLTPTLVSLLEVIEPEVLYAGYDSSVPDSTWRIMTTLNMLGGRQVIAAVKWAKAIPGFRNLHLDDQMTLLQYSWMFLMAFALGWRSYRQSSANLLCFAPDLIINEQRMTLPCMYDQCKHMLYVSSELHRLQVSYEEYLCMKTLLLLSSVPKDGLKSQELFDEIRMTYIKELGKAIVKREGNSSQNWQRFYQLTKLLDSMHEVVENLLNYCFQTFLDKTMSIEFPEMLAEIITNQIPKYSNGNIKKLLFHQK
smiles,measurement,setting,value
C=CCc1cc(OC)c(O)c(C(=O)NCCO)c1,Potency,[1],inactive
same,Potency,[2],inactive
same,Potency,[3],inactive
same,Potency,[4],inactive
same,Potency,[5],inactive
same,Potency,[6],inactive
same,outcome,[7],inactive
same,outcome,[8],inactive
same,outcome,[9],inactive
same,outcome,[10],inactive
same,outcome,[11],inactive
same,outcome,[12],inactive
same,outcome,[13],inactive
same,outcome,[14],inactive
same,outcome,[15],inactive
same,outcome,[16],inactive
same,outcome,[17],inactive
same,outcome,[18],inactive
same,Potency,[19],inactive
same,Potency,[20],inactive
CC1=C(O)C(=O)OC1C (stereo not given),Potency,[1],inactive
same,Potency,[2],inactive
same,Potency,[3],inactive
same,Potency,[4],inactive
same,Potency,[5],inactive
same,Potency,[6],inactive
same,outcome,[7],inactive
same,outcome,[8],inactive
same,outcome,[9],inactive
same,outcome,[10],inactive
same,outcome,[11],inactive
same,outcome,[12],inactive
same,outcome,[13],inactive
same,outcome,[14],inactive
same,outcome,[15],inactive
same,outcome,[16],inactive
same,outcome,[17],inactive
same,outcome,[18],inactive
same,Potency,[19],inactive
same,Potency,[20],inactive
COC(=O)C(C)O (stereo not given),Potency,[1],inactive
same,Potency,[2],inactive
same,Potency,[3],inactive
same,Potency,[4],inactive
same,Potency,[5],inactive
same,Potency,[6],inactive
same,outcome,[7],inactive
same,outcome,[8],inactive
same,outcome,[9],inactive
same,outcome,[11],inactive
same,outcome,[12],inactive
same,outcome,[13],inactive
same,outcome,[14],inactive
same,outcome,[15],inactive
same,outcome,[16],inactive
same,outcome,[18],inactive
CCCCCOc1ccc(C2SC(=O)NC2=O)cc1OCC (stereo not given),Potency,[1],inactive
same,Potency,[2],inactive
same,Potency,[3],inactive
same,Potency,[4],inactive
same,Potency,[5],inactive
same,Potency,[6],29.8 µM (active)
same,outcome,[7],inactive
same,outcome,[8],inactive
same,outcome,[9],inactive
same,outcome,[10],inactive
same,outcome,[11],inactive
same,outcome,[12],inactive
same,outcome,[13],inactive
same,outcome,[15],inactive
same,outcome,[16],inactive
same,outcome,[17],inactive
same,outcome,[18],inactive
CCN[C@H]1CN(CCCOC)S(=O)(=O)c2sc(S(N)(=O)=O)cc21,Potency,[1],inactive
same,Potency,[2],inactive
same,Potency,[3],inactive
same,Potency,[4],inactive
same,Potency,[5],inactive
same,Potency,[6],inactive
same,"fluorescence, % of fluorescein control",[8],-0.244% [at 18.6 µM]
same,"fluorescence, % of triamterene",[9],0.009% [at 18.6 µM]
same,"fluorescence, % of fluorescent control",[10],0.0594% [at 18.6 µM]
same,"fluorescence, % of fluorescein",[11],-0.0786% [at 18.6 µM]
same,"fluorescence, % of fluorescent control",[12],0.113% [at 18.6 µM]
same,activity change,[13],-0.0447% [at 18.6 µM]
same,"fluorescence, % of fluorescent control",[14],-0.021% [at 18.6 µM]
same,"fluorescence, % of Rose Bengal",[15],0.0022% [at 18.6 µM]
same,"fluorescence, % of fluorescent control",[16],-0.0073% [at 18.6 µM]
same,"fluorescence, % of fluorescein control",[17],0.0136% [at 18.6 µM]
same,"fluorescence, % of fluorescent control",[18],-0.117% [at 18.6 µM]
same,Potency,[19],inactive
CCCC1CCC(=O)O1 (stereo not given),Potency,[1],inactive
same,Potency,[2],inactive
same,Potency,[3],inactive
same,Potency,[4],inactive
same,Potency,[5],inactive
same,Potency,[6],inactive
same,outcome,[7],inactive
same,outcome,[8],inactive
same,outcome,[9],inactive
same,outcome,[10],inactive
same,outcome,[11],inactive
same,outcome,[12],inactive
same,outcome,[13],inactive
same,outcome,[14],inactive
same,outcome,[15],inactive
same,outcome,[16],inactive
same,outcome,[18],inactive
same,Potency,[19],inactive
same,Potency,[20],inactive
